# Experimental data from article PMC6919601, “Identification of Plasmodium dipeptidyl aminopeptidase allosteric inhibitors by high throughput screening” (PLoS ONE, 2019).
# The campaign covered roughly 110,000 compounds. About 230 (0.21%) showed an effect of 50% or more. This is one part of a sample in which strong results are shown more often than they occur.
# Target: DPAP1 (Plasmodium falciparum, UniProt Q8IIJ9)
# Assay: primary screen, percent inhibition; read by cleavage of a fluorogenic dipeptide substrate; higher = more effect of the substance
# Design: species or system P. falciparum D10 trophozoite lysates; single well
# 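Further: 30 min substrate incubation versus DMSO and 10 µM JCP410 controls.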
# Sequence of DPAP1 (Q8IIJ9 whole entry, looked up): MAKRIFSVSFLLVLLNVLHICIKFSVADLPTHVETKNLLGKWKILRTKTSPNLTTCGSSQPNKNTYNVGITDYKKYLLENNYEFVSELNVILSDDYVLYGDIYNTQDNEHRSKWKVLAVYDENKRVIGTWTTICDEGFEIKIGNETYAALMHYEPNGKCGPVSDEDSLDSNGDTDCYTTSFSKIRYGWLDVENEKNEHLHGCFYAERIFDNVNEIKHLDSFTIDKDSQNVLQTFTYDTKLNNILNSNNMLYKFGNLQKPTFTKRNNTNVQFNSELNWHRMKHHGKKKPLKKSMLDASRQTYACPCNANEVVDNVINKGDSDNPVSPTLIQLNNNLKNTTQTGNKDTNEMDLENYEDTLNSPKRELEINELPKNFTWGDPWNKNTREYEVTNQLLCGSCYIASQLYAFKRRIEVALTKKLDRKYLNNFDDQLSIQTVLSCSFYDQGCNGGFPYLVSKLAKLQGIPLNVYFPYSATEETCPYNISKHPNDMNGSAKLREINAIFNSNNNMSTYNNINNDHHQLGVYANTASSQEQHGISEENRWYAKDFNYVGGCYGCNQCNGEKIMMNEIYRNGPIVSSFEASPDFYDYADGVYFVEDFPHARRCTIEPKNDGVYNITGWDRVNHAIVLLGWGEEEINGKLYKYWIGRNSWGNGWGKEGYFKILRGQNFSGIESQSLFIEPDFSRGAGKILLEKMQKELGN
row,SMILES,% Inhibition @ 10 uM [%]
1,O=C(CCCC(=O)c1ccccc1)NC(c1ccccc1)c1ccccc1,-1.46
2,CCOC(=O)C1=C(O)/C(=C\c2cc(C)n(-c3ccccc3C(F)(F)F)c2C)N=C1C,52.7
3,O=C1NC(=O)c2cccc3cccc1c23,-4.51
4,COc1cccc2cc(-c3cn(-c4cccc(C)c4)c(S)n3)c(=O)oc12,20.1
5,N#Cc1c(C(F)(F)F)cc(-c2cccs2)nc1S,88.5
6,COc1ccc2nc3sc(C(=O)NCCCN4CCc5ccccc5C4)cc3cc2c1,64.7
7,CCc1nn(-c2cc(Oc3ccccc3)ncn2)c(N)c1C(N)=O,0.686
8,CC(C)(C)c1ccc(C(CC(=O)O)NS(=O)(=O)Cc2ccccc2)cc1 (centres unmarked),2.72
9,Cc1ccc(C(C)C)c(Oc2nc3ccccn3c(=O)c2/C=C(\C#N)C(=O)NCc2ccccc2)c1,-1.43
10,CCCCNc1cc(O)c(CC(=O)Nc2ccccc2)c2cc(OC)c(OC)cc12,25.7
11,NC(=O)c1c(NC(=O)C23CC4CC(CC(C4)C2)C3)sc2c1CCCCC2,52.3
12,COC(=O)C1=NNC2C(=O)N(Cc3ccccc3)C(=O)C12 (centres unmarked),-0.13
13,C=C(C)Cn1c(C(C)NC(=O)CCC)nc2ccccc21 (centres unmarked),1.41
14,Nc1c(C(=O)Nc2ccccn2)sc2nc(-c3cccs3)cc(C(F)(F)F)c12,-5.07
15,O=C(Nc1ccc(F)c(Cl)c1)c1cc2nc(C(F)F)cc(C(F)F)n2n1,-8.02
16,O=C1c2ccccc2C(=O)N1c1c(F)c(F)c(C(F)(F)F)c(F)c1F,1.8
17,CCOC(=O)c1c(CC(C)C)csc1NC(=O)c1ccc(C)cc1,-5.9
18,O=C(/C=C/c1ccco1)N(Cc1cccc(F)c1)C1CCS(=O)(=O)C1 (centres unmarked),-1.35
19,CCOC(=O)c1cc(-c2ccccc2)n(CCC(=O)N2CCCC(C)C2)c1C (centres unmarked),1.2
20,CN1CCN(S(=O)(=O)c2ccccc2)CC1,-0.127
21,CCOc1ccc(C(=O)N(Cc2nc(-c3ccc(Cl)cc3)no2)C(C)C)cc1,-1.84
22,Cc1oc(-c2ccc3c(c2)OCCO3)cc1C(=O)NCC(=O)O,-1.69
23,COc1ccc(C(=O)CC(=O)c2ccc(OC)c(OC)c2)c(O)c1,4.74
24,COc1ccc(-c2ccc(C(=O)N3CCOCC3)cc2)cc1,85.3

row,SMILES,% Inhibition @ 10 uM [%]
1,Cc1nc2c(c(C)c1CCC(=O)N1CCN(C3CCCCC3)CC1)c(=O)n(C)c(=O)n2C,52.7
2,COc1ccc(NC(=O)C2=C(C)NC(=O)NC2c2ccc(C)cc2)cc1 (centres unmarked),-2.18
3,COc1cc(C2C(C#N)=C(N)OC3=C2C(=O)CCC3)ccc1OCC(=O)Nc1ccc(C)cc1C (centres unmarked),0.851
4,O=C(/C=C/c1ccco1)c1ccc(C(=O)/C=C/c2ccco2)cc1,-0.268
5,CCOC(=O)/C=C(\C)N1N=C2c3cc(OC)ccc3CCC2C1c1ccc(F)cc1 (centres unmarked),6.33
6,Cc1nc2scc(C)n2c(=O)c1S(=O)(=O)NC1CCCCCCC1,72.2
7,COCCCNC(=O)c1noc2c1COc1ccccc1-2,84.2
8,CC(Sc1nc(-c2cccnc2)ccc1C#N)C(=O)O (centres unmarked),-3.63
9,Cc1ccc2[nH]c(SCC(=O)Nc3ccc(Cl)cc3)nc2c1,5.24
10,CCCOc1ccc(C(=O)CCNC(Cc2c[nH]c3ccccc23)C(=O)O)cc1 (centres unmarked),81.9
11,Cn1c2ccc(F)cc2c2nnc(S)nc21,74
12,Cc1c(CC(C)C)nc(N)c(C#N)c1-c1ccc(F)cc1,2.92
13,C=CCOCC(O)CSc1nc(C)cc(C)n1 (centres unmarked),3.48
14,c1ccc(CSc2nccn2Cc2ccccc2)cc1,-1.97
15,COc1ccccc1-c1c(C)c(CC(C)C)nc(N)c1C#N,0.5
16,CCOC(=O)N1CCC(NS(=O)(=O)c2c(C)nc3scc(C)n3c2=O)CC1,-8.17
17,C1CCN(CCCNC2C3CC4CC(C3)CC2C4)C1 (centres unmarked),-0.192
18,N#Cc1c(S)nc2c(c1-c1ccncc1)CCCC2,30.8
19,CCOC(=O)/C(C#N)=C/c1c(Oc2ccccc2OC)nc2ccccn2c1=O,-5.1
20,CCOc1cc(C2c3c(oc4ccccc4c3=O)C(=O)N2c2nc(C)c(C(=O)OC)s2)ccc1O (centres unmarked),69.6
21,Cc1ccccc1-c1ccccc1N,-0.305
22,CCN(Cc1ccccc1)C(=O)c1cc2cc3cc(OC)ccc3nc2s1,50.3
23,COCCCNC(=O)c1cnn2c(C(F)(F)F)cc(-c3cccs3)nc12,-2.26
24,CCc1nnc(NC(=O)c2sc3nc(-c4cccs4)cc(C(F)(F)F)c3c2N)s1,0.487

row,SMILES,% Inhibition @ 10 uM [%]
1,Cc1ccc(-n2c(=S)[nH]c3sc4c(c3c2=O)CCCCC4)cc1,11.5
2,COc1ccccc1-n1cc(-c2ccccc2)nc1S,58.6
3,COC(=O)c1cc(O)nc(SCc2cccc(C)c2)n1,4.47
4,O=C(NCCc1ccccc1)c1noc2c1CCc1ccccc1-2,-7.85
5,Cc1ccc(-c2csc(N)n2)cc1,20.7
6,Cc1cc(-c2ccc(O)cc2)nc2ccc3ccccc3c12,-1.97
7,N#CC1=C(N)SC(N)=C(C#N)C1c1cccc(Cl)c1,19.5
8,O=C(CCc1nnc2n(CCc3ccccc3)c(=O)c3ccccc3n12)N1CCOCC1,0.981
9,O=C(c1cccs1)c1conc1C(=O)c1ccc(Br)cc1,93.8
10,CC(=O)ON1C(=O)C2C3c4ccccc4C(c4ccccc43)C2C1=O (centres unmarked),38.9
11,COc1cccc(C(=O)Nc2ccc(C(C)C)cc2)c1,-1.25
12,COc1ccc(/C=N/n2c(S)nnc2C(F)(F)F)cc1O,-3.04
13,CN(C)c1ccc(NC(=O)NC2CCCCC2)cc1,-12.2
14,CC(Oc1cccc(Cl)c1)C(=O)Nc1sc2c(c1C(N)=O)CCCCC2 (centres unmarked),61.2
15,Cc1cc(-c2ccco2)c(C#N)c(N)n1,1.38
16,CC1=C(C)CC(C(=O)Nc2cccc(F)c2)C(C(=O)O)C1 (centres unmarked),-2.22
17,CCCCNC(=O)CCc1nc2cccnc2n1Cc1ccccc1,3.96
18,Cn1cc(CC(=O)NCc2ccc(F)cc2)c2ccccc21,-4.76
19,Cc1cccc(Oc2nc3c(C)cccn3c(=O)c2/C=C(\C#N)C(=O)NCC2CCCO2)c1 (centres unmarked),-9.06
20,CCOC(=O)N1CCN(c2ccc(/C=C(\C#N)c3nc4ccccc4s3)o2)CC1,4.67
21,CCc1ccc(C2CC(=O)N3CN(Cc4ccccc4)CSC3=C2C#N)cc1 (centres unmarked),39.2
22,O=C(CSc1ccc(-c2cccs2)nn1)N1CCOCC1,5.85
23,COc1ccc2nc3sc(C(=O)NCCN(C)Cc4ccccc4)cc3cc2c1,-2.12
24,N#Cc1ccc(-c2cccnc2)nc1SCC(=O)O,-2.45

row,SMILES,% Inhibition @ 10 uM [%]
1,COc1ccccc1NC(=O)/C=C\C(=O)O,1.63
2,COc1ccc2cc3cc(C(=O)NCCCN4CCN(C)CC4)sc3nc2c1,1.22
3,CCOC(=O)/C(C#N)=C/c1c(Oc2cccc(C)c2C)nc2ccccn2c1=O,77.8
4,COCCNC(=O)c1sc2ncn(CC(=O)N3CCC(C)CC3)c(=O)c2c1C,-2.17
5,N#CC1=C2SCN(C3CCCCC3)CN2C(=O)CC1c1ccccc1F (centres unmarked),37.8
6,O=C(O)CSC12CC3CC(CC(C3)C1)C2,-0.415
7,COC(=O)/C(C#N)=C/c1ccc(C)o1,-0.256
8,Cc1sc2s[n+](CCCS(=O)(=O)O)c(C)c2c1C,-1.33
9,O=C1NC(=O)/C(=C\c2ccc(-c3ccc(Cl)c(C(=O)O)c3)o2)S1,8.24
10,Cn1c(=O)c2c(nc(CN3CCc4ccccc4C3)n2Cc2ccccc2)n(C)c1=O,-0.499
11,COc1ccc(C2C3CCc4cc(OC)ccc4C3=NN2/C(C)=C/C(C)=O)cc1 (centres unmarked),58.5
12,CCC1CCC(NCCN(C)C)CC1 (centres unmarked),-3.42
13,CC(C)CCNc1c(-c2cccc(Cl)c2)[nH]c2c(C#N)cnn12,-4.71
14,CCn1c2ccccc2c2nnc(S)nc21,38
15,Cc1ccc2c(c1)-c1onc(C(=O)NCc3ccccc3Cl)c1CO2,0.589
16,CC1=C(C#N)C(c2cccnc2)C2=C(O)CC(C)(C)CC2=N1 (centres unmarked),-4.03
17,COc1ccccc1-c1nnc2sc(/C=C/c3ccccc3)nn12,6.01
18,Cc1nnc(NC(=O)CSc2nnc(CNC(=O)c3cccs3)o2)s1,-3.39
19,COc1ccc(OC)c(C2CC(=O)N3CN(Cc4ccco4)CSC3=C2C#N)c1 (centres unmarked),6.87
20,N#Cc1c(C(F)(F)F)cc(-c2cccs2)nc1SCC(=O)Nc1ccccn1,2.44
21,CCc1nc(S)c(C#N)c(C(F)(F)F)c1C,74.2
22,Cc1ccc(C2C(C#N)=C(N)SC(N)=C2C#N)c(C)c1,27.4
23,O=c1[nH]c2sc3c(c2c(=O)n1-c1ccc(Cl)c(Cl)c1)CCC3,-2.48
24,CCc1ccc2ncc(S(=O)(=O)c3ccccc3)c(N3CCCC3)c2c1,-3.69

row,SMILES,% Inhibition @ 10 uM [%]
1,COc1ccccc1-n1c(CNC(=O)c2cccc(C)c2)nnc1SCC(=O)Nc1nccs1,2.12
2,CN(CC(=O)NCc1cccs1)S(=O)(=O)c1ccc2[nH]c(-c3ccccc3)nc2c1,3.88
3,Cn1nc(C(=O)NCCc2ccccc2)c2c1-c1ccccc1SC2,-0.495
4,O=C(C1CCCC1)N1CCN(C(c2ccccc2)c2ccccc2)CC1,0.795
5,COc1ccc(Br)cc1C1CC(=O)N2CN(C3CCCCC3)CSC2=C1C#N (centres unmarked),60.2
6,COc1ccc(CN2CSC3=C(C#N)C(c4cccs4)CC(=O)N3C2)cc1 (centres unmarked),50.8
7,CCC1CCc2c(sc(N)c2C#N)C1 (centres unmarked),11.8
8,O=C(CSc1nc2ccccc2o1)N1CCN(c2nnc(-c3ccccc3)c3ccccc23)CC1,2.46
9,COc1ccc(C(=O)N2CCC(N3CCCCCC3)CC2)cc1,1.91
10,Cc1sc(NC(=O)COc2ccc(F)cc2F)c(C#N)c1C,93.9
11,CCc1c(C#N)c(N)nc(SCc2ccccc2)c1C#N,42.7
12,c1ccc2c(Cc3nn[nH]n3)c[nH]c2c1,85
13,O=c1[nH]c(=S)[nH]c2sc3c(c12)CCN(Cc1ccccc1)C3,1.4
14,CC1CCCCC1NC(=O)c1cnn2c(C(F)(F)F)cc(-c3cccs3)nc12 (centres unmarked),4.36
15,Cc1cc2nnc(SCC(=O)O)n2c2ccccc12,-2.19
16,OC1(c2ccc(Cl)cc2)CCN(Cc2ccc(F)c(F)c2)CC1,-7.42
17,C/C(CCC1CC(C)OC1=O)=N\NC(N)=S (centres unmarked),-1.6
18,O=c1c2c3c(sc2[nH]c(=S)n1Cc1ccccc1)CCCC3,3.06
19,Cc1nc(S)c(C#N)c(C)c1C(=O)Nc1ccccc1,2.01
20,O=C(Nc1ccc2c3c1C1C=CCC1CN3CC1CC=CC21)c1ccccc1 (centres unmarked),2.4
